Consider 30 sequences from PMC11006913.

The target of experiment [1] is NKX3-2 (Homo sapiens, UniProt P78367 192-278, P234S). The experiment is described as follows: PBM; 200 nM protein, PBS. The conditions noted are these: dsDNA, one strand shown.
The target of experiment [2] is NKX3-2 (Homo sapiens, UniProt P78367 192-278). The experiment is described as follows: PBM; 200 nM protein, PBS. The conditions noted are these: dsDNA, one strand shown.
Sequence of NKX3-2 (Homo sapiens, UniProt P78367 192-278) (P78367 192-278): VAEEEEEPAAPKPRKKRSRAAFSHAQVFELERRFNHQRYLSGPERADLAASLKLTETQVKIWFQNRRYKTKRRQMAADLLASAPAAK

Sequence of NKX3-2 (Homo sapiens, UniProt P78367 192-278, P234S) (P78367 192-278 P234S): as the sequence (P78367 192-278) above, with P43S counted along it

Consider ACGGTGTC, for which the binding signal with NKX3-2 [1] is 10.6 upbm affinity estimate (log intensity, higher = more binding, comparable within an allelic series); in the experiment with NKX3-2 [2] it was 10.6 upbm affinity estimate (log intensity, higher = more binding, comparable within an allelic series).
CACTCTCG: the binding signal with NKX3-2 [1] is 11.9 upbm affinity estimate (log intensity, higher = more binding, comparable within an allelic series); in the experiment with NKX3-2 [2], 12 upbm affinity estimate (log intensity, higher = more binding, comparable within an allelic series).
Take GCCCCCGA: the binding signal is 10.4 upbm affinity estimate (log intensity, higher = more binding, comparable within an allelic series) in the experiment with NKX3-2 [1] and 10.4 upbm affinity estimate (log intensity, higher = more binding, comparable within an allelic series) with NKX3-2 [2].
As to ACGGCGGG, the binding signal with NKX3-2 [1] is 10.4 upbm affinity estimate (log intensity, higher = more binding, comparable within an allelic series); with NKX3-2 [2], 10.4 upbm affinity estimate (log intensity, higher = more binding, comparable within an allelic series).
On to GAGGCAGC, for which the binding signal in the experiment with NKX3-2 [1] was 10.4 upbm affinity estimate (log intensity, higher = more binding, comparable within an allelic series); in the experiment with NKX3-2 [2], 10.4 upbm affinity estimate (log intensity, higher = more binding, comparable within an allelic series).
As to AAAGTGGC, the binding signal with NKX3-2 [1] was 12.6 upbm affinity estimate (log intensity, higher = more binding, comparable within an allelic series); with NKX3-2 [2], 12.6 upbm affinity estimate (log intensity, higher = more binding, comparable within an allelic series).
Regarding CCTAAGTA, the binding signal in the experiment with NKX3-2 [1] is 12.1 upbm affinity estimate (log intensity, higher = more binding, comparable within an allelic series); with NKX3-2 [2], 12.1 upbm affinity estimate (log intensity, higher = more binding, comparable within an allelic series).
In the case of CTGGCAAG, the binding signal with NKX3-2 [1] was 10.5 upbm affinity estimate (log intensity, higher = more binding, comparable within an allelic series); with NKX3-2 [2], 10.5 upbm affinity estimate (log intensity, higher = more binding, comparable within an allelic series).
On to AAGAGTGG, for which the binding signal was 12.5 upbm affinity estimate (log intensity, higher = more binding, comparable within an allelic series) with NKX3-2 [1] and 12.7 upbm affinity estimate (log intensity, higher = more binding, comparable within an allelic series) with NKX3-2 [2].
On to ACCGAACC, for which the binding signal with NKX3-2 [1] is 10.6 upbm affinity estimate (log intensity, higher = more binding, comparable within an allelic series); in the experiment with NKX3-2 [2] it was 10.7 upbm affinity estimate (log intensity, higher = more binding, comparable within an allelic series).
Consider CCGAGTAC, for which the binding signal with NKX3-2 [1] was 11.5 upbm affinity estimate (log intensity, higher = more binding, comparable within an allelic series); in the experiment with NKX3-2 [2] it was 11.6 upbm affinity estimate (log intensity, higher = more binding, comparable within an allelic series).
As for ACTCTGAT, the binding signal in the experiment with NKX3-2 [1] was 11.5 upbm affinity estimate (log intensity, higher = more binding, comparable within an allelic series); in the experiment with NKX3-2 [2] it was 11.6 upbm affinity estimate (log intensity, higher = more binding, comparable within an allelic series).
As to AGAGAGGA, the binding signal with NKX3-2 [1] is 11.5 upbm affinity estimate (log intensity, higher = more binding, comparable within an allelic series); with NKX3-2 [2] it was 11.6 upbm affinity estimate (log intensity, higher = more binding, comparable within an allelic series).
For AAACCGCG, the binding signal is 10.5 upbm affinity estimate (log intensity, higher = more binding, comparable within an allelic series) with NKX3-2 [1] and 10.5 upbm affinity estimate (log intensity, higher = more binding, comparable within an allelic series) with NKX3-2 [2].
Turning to CAAGTGCG, the binding signal in the experiment with NKX3-2 [1] was 12.2 upbm affinity estimate (log intensity, higher = more binding, comparable within an allelic series); with NKX3-2 [2], 12.3 upbm affinity estimate (log intensity, higher = more binding, comparable within an allelic series).
On to CGTGGGAA, for which the binding signal with NKX3-2 [1] was 10.6 upbm affinity estimate (log intensity, higher = more binding, comparable within an allelic series); with NKX3-2 [2] it was 10.6 upbm affinity estimate (log intensity, higher = more binding, comparable within an allelic series).
Regarding AATGCGGT, the binding signal with NKX3-2 [1] was 10.7 upbm affinity estimate (log intensity, higher = more binding, comparable within an allelic series); in the experiment with NKX3-2 [2], 10.8 upbm affinity estimate (log intensity, higher = more binding, comparable within an allelic series).
Consider GGTGGTAC, for which the binding signal with NKX3-2 [1] was 10.5 upbm affinity estimate (log intensity, higher = more binding, comparable within an allelic series); with NKX3-2 [2] it was 10.6 upbm affinity estimate (log intensity, higher = more binding, comparable within an allelic series).
On to GTCACTTA, for which the binding signal was 12.5 upbm affinity estimate (log intensity, higher = more binding, comparable within an allelic series) with NKX3-2 [1] and 12.6 upbm affinity estimate (log intensity, higher = more binding, comparable within an allelic series) in the experiment with NKX3-2 [2].
On to AGGCATGG, for which the binding signal was 10.6 upbm affinity estimate (log intensity, higher = more binding, comparable within an allelic series) in the experiment with NKX3-2 [1] and 10.5 upbm affinity estimate (log intensity, higher = more binding, comparable within an allelic series) with NKX3-2 [2].
Turning to CCCACGGG, the binding signal is 10.3 upbm affinity estimate (log intensity, higher = more binding, comparable within an allelic series) in the experiment with NKX3-2 [1] and 10.3 upbm affinity estimate (log intensity, higher = more binding, comparable within an allelic series) with NKX3-2 [2].
As for ACGGCAGC, the binding signal was 10.6 upbm affinity estimate (log intensity, higher = more binding, comparable within an allelic series) with NKX3-2 [1] and 10.5 upbm affinity estimate (log intensity, higher = more binding, comparable within an allelic series) with NKX3-2 [2].
Take ACCAAGAG: the binding signal was 11.7 upbm affinity estimate (log intensity, higher = more binding, comparable within an allelic series) with NKX3-2 [1] and 11.8 upbm affinity estimate (log intensity, higher = more binding, comparable within an allelic series) with NKX3-2 [2].
Regarding CCGCCGAA, the binding signal with NKX3-2 [1] is 10.4 upbm affinity estimate (log intensity, higher = more binding, comparable within an allelic series); in the experiment with NKX3-2 [2], 10.4 upbm affinity estimate (log intensity, higher = more binding, comparable within an allelic series).
Consider GAGTGCAC, for which the binding signal was 12.2 upbm affinity estimate (log intensity, higher = more binding, comparable within an allelic series) in the experiment with NKX3-2 [1] and 12.4 upbm affinity estimate (log intensity, higher = more binding, comparable within an allelic series) with NKX3-2 [2].
Take AGCACTTC: the binding signal with NKX3-2 [1] is 12.4 upbm affinity estimate (log intensity, higher = more binding, comparable within an allelic series); in the experiment with NKX3-2 [2], 12.4 upbm affinity estimate (log intensity, higher = more binding, comparable within an allelic series).
Turning to CGGTTGAC, the binding signal with NKX3-2 [1] is 10.5 upbm affinity estimate (log intensity, higher = more binding, comparable within an allelic series); with NKX3-2 [2], 10.5 upbm affinity estimate (log intensity, higher = more binding, comparable within an allelic series).
GCCCGGCC: the binding signal with NKX3-2 [1] is 10.3 upbm affinity estimate (log intensity, higher = more binding, comparable within an allelic series); with NKX3-2 [2], 10.2 upbm affinity estimate (log intensity, higher = more binding, comparable within an allelic series).
In the case of GAAGTGTC, the binding signal with NKX3-2 [1] was 12.2 upbm affinity estimate (log intensity, higher = more binding, comparable within an allelic series); with NKX3-2 [2], 12.3 upbm affinity estimate (log intensity, higher = more binding, comparable within an allelic series).
Consider GCCTGACC, for which the binding signal with NKX3-2 [1] is 10.6 upbm affinity estimate (log intensity, higher = more binding, comparable within an allelic series); in the experiment with NKX3-2 [2] it was 10.6 upbm affinity estimate (log intensity, higher = more binding, comparable within an allelic series).
